Test results taken from the supplement of paper PMC4709259.
Where a name gives a salt, the structure may show the parent alone. ± gives the standard deviation.

What was measured:
Jurkat [1] = assay: mean cell size (FSC-A) relative to DMSO control (fraction of control); higher = larger cells; details: 48 h
Method in brief: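 Jurkat cells at 600 cells/µl were incubated for 1 h and then treated for 48h with the Enzo Screen-Well FDA Approved Drug Library v2.0 at 25µM, with DMSO at 0.9% (v/v) final. Compounds that reduced counts below 20% of controls were retested in 10-fold dilutions down to 25nM. Cell count and mean cell size, taken as forward scatter area, were measured by flow cytometry relative to solvent-only controls. Each plate carried 6-12 controls, and values are means of 3 biological replicates.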

Jurkat [2] = assay: cell count relative to DMSO control (fraction of control); higher = more cells (less growth inhibition); details: 48 h

Row | Compound | mean cell size (Jurkat [1]) | cell count (Jurkat [2])
1 | CCCC(C)(COC(N)=O)COC(N)=O [Meprobamate (Schedule Iv)] (concentration: 25 µM) | 1.08 ± 0.036 | 0.941 ± 0.069
2 | CC1(C)C(C=C(Cl)Cl)C1C(=O)OCc1cccc(Oc2ccccc2)c1 (stereo unspecified) [Permethrin] (concentration: 25 µM) | 1.03 ± 0.068 | 1.05 ± 0.08
3 | O=C1CN=C(c2ccccc2Cl)c2cc([N+](=O)[O-])ccc2N1 [Clonazepam] (concentration: 25 µM) | 1.02 ± 0.06 | 0.659 ± 0.12
4 | Cc1nnc2n1-c1ccc(Cl)cc1C(c1ccccc1Cl)=NC2 [Triazolam] (concentration: 25 µM) | 0.935 ± 0.05 | 0.992 ± 0.11
5 | COc1ccc2c(c1)[C@]13CCCC[C@@H]1[C@H](C2)N(C)CC3 [Dextromethorphan] (concentration: 25 µM) | 0.936 ± 0.022 | 0.841 ± 0.024
6 | C#CCN(C)[C@H](C)Cc1ccccc1 [Selegiline·HCl] (concentration: 25 µM) | 0.9392 ± 0.0074 | 0.711 ± 0.098
7 | Cc1c(N)nc(C(CC(N)=O)NCC(N)C(N)=O)nc1C(=O)NC(C(=O)NC(C)C(O)C(C)C(=O)NC(C(=O)NCCc1nc(-c2nc(C(=O)NCCC[S+](C)C)cs2)cs1)C(C)O)C(O[C@@H]1O[C@@H](CO)[C@@H](O)[C@H](O)[C@@H]1O[C@H]1O[C@H](CO)[C@@H](O)[C@H](OC(N)=O)[C@@H]1O)c1cnc[nH]1 (stereo partly specified) [Bleomycin Sulfate] (concentration: 2.5 µM) | 1.33 ± 0.048 | 0.297 ± 0.043
8 | O=c1[nH]c2ccccc2n1C1CCN(CCCC(c2ccc(F)cc2)c2ccc(F)cc2)CC1 [Pimozide] (concentration: 2.5 µM) | 1.08 ± 0.033 | 0.663 ± 0.14
